High-throughput results as filed in PubChem BioAssay.
hcDAF-12 act – H. contortus DAF-12 activation, primary screen; HEK293 hcDAF-12 lit1-tk-luc reporter, luminescence; 0% DMSO, 100% Δ7-dafachronic acid; activation, % at 6.8 µM; 370,000 tested, 1.4% active; AID 652067;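 active means activation above the mean of all tested compounds plus 3 SD, cut at about 5.5% in these data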
hgDAF-12 ag – activates the H. glycines DAF-12 receptor ligand-binding domain; HEK293 GAL4-hgDAF12 UAS-luciferase reporter, agonist luminescence; normalized to butyrate control; activation, % at 6.8 µM; 370,000 tested, 1.8% active; AID 687014;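 active means activation above a cutoff set at the mean of all screened compounds plus 3 SD, cut at about 10% in these data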
DAX1 inh-1 – NR0B1 (DAX1) inhibition; HEK293 Gal4-DAX1 luciferase reporter, luminescence; inhibition, % at 6.75 µM; 340,000 tested, 0.99% active; P51843;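 active means inhibition above the mean over all tested compounds plus 3 SD, cut at about 4.2% in these data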;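 further: inhibition shows as a rise in luminescence from relieved DAX1 repression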
Target sequence (P51843 207-470 limits assumed): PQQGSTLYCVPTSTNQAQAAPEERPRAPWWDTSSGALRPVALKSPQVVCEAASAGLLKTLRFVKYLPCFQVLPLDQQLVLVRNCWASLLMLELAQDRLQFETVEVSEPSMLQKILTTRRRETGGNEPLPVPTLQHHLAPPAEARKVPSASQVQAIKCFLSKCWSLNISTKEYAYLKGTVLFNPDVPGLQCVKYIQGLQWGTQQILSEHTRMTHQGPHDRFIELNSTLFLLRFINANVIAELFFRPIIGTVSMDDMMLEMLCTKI
ssDAF12 agonist – activators of S. stercoralis DAF-12 nuclear receptor; HEK293 ssDAF-12/GRIP1 lit1-tk-luc reporter, luminescence; % of 3 µM dafachronic acid response; activation, % at 6.8 µM; 370,000 tested, 1% active;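 active means activation above the mean over all tested compounds plus 3 SD, cut at about 0.9% in these data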
SMARCA2 activ – SMARCA2 function activation, primary screen | MG213 cells, MMTV-luciferase reporter, dexamethasone, overnight | activation, % at 9.1 µM | 370,000 tested, 1% active | AID 652017; in the data active means activation above about 7.8%
DAX1 inh-2 – blocks DAX1 repression of SF-1 activated StAR promoter; HEK293T StAR-luciferase reporter, SF-1/DAX-1 repression relief; inhibition, % at 6.8 µM; 370,000 tested, 1.1% active; AID 652010;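 active means inhibition above the mean over all tested compounds plus 3 SD, cut at about 3.6% in these data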;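 further: higher inhibition means more luminescence from relief of DAX-1 repression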
Large screens that a line does not name were inactive. In the library only some 4.8% were active in any assay of this set; here they are far more common.

CCCOc1ccc(-c2nnc(-c3ccco3)o2)cc1	hgDAF-12 ag 11, DAX1 inh-2 3.7
O=C(Cn1cncn1)c1ccccc1	DAX1 inh-1 5.7
COC(=O)c1cn[nH]c1NC(=S)Nc1ccc(C)cc1Cl	DAX1 inh-2 4.2
CCN1CCN(c2ccc(S(=O)(=O)N3CCOCC3)cc2NC(=O)c2cccc([N+](=O)[O-])c2)CC1	ssDAF12 agonist 1.1
O=C(COc1ccc(Br)cc1Cl)c1ccc[nH]1	hgDAF-12 ag 13
Cc1ccccc1CC(=O)NC1CCCc2ccccc21 (stereo not drawn)	none
CS(=O)(=O)c1ccc(Cl)c(NC(=O)Cc2ccccc2F)c1	none
CC(NC(=O)Nc1ccc(Cl)cc1)C(c1cccs1)N1CCOCC1 (stereo not drawn)	ssDAF12 agonist 1.5
CNC[C@H]1OCc2cnnn2CCCC(=O)N([C@@H](C)CO)C[C@@H]1C	none (no result: DAX1 inh-1)
O=C(CNS(=O)(=O)c1c(Cl)cccc1Cl)N1CCCCCC1	ssDAF12 agonist 1.0
CC1CCN(C(=O)CSc2nnc(Cc3cc(=O)[nH]c(=O)[nH]3)n2-c2ccc(Cl)cc2)CC1	DAX1 inh-1 5.3
COc1ccc(CCC(=O)NC2=NCCS2)cc1OC	none
Cc1cc(NC(=O)c2cccnc2)ccc1Br	none
CCC(=O)Nc1ccc(Nc2ccccc2)cc1	none
COC1CCN(C(=O)c2cc(COc3cc(C)ccc3C)on2)CC1	none
COc1ccc(OC)c(CCNC(=O)CCCc2nnc3n(C)c(=O)c4sccc4n23)c1	none
Cn1c(=O)c2c(-c3ccccc3)n(-c3ccc(N)cc3)cc2n(C)c1=O	none (no result: DAX1 inh-1)
Cc1nc2ccccn2c1/C(O)=C1\C(=O)C(=O)N(CCN(C)C)C1c1ccco1 (stereo not drawn)	DAX1 inh-1 5.2
CN1CCC(C)(C(=O)Nc2cccc(Oc3ccccc3)c2)C1 (stereo not drawn)	none (no result: DAX1 inh-1)
COc1ccc(NC(=O)NC(C)c2ccccc2)cc1 (stereo not drawn)	none
O=C(c1cc2ccccc2oc1=O)N(Cc1ccccc1F)C1CCS(=O)(=O)C1 (stereo not drawn)	hcDAF-12 act 5.8
O=C(O)C(O)Cc1c[nH]c2ccccc12 (stereo not drawn)	DAX1 inh-1 4.7
COc1cccc(C2c3[nH]c4ccccc4c3C[C@H]3C(=O)N(c4ccccc4C(=O)NCCCN4CCOCC4)C(=O)N23)c1 (stereo partly drawn)	hcDAF-12 act 5.7
CCc1nnc(NC(=O)Cc2ccc(OC)c(OC)c2)s1	DAX1 inh-1 5.1
O=C(NCC(c1ccco1)N1CCCCC1)c1cccs1 (stereo not drawn)	none
Cc1ccc(S(=O)(=O)Cn2nnnc2C(CC(C)C)N2CCN(C3CCCC3)CC2)cc1 (stereo not drawn)	none
COc1ccc(O)c(C(=O)c2cnn(C(=O)c3cccc(S(=O)(=O)N4CCOCC4)c3)c2)c1	none
CCOc1ccc(C2Oc3nc(SC)nnc3-c3ccccc3N2C(C)=O)cc1OC (stereo not drawn)	DAX1 inh-1 6.0
CN(C)S(=O)(=O)c1ccc(C(=O)/C=C/c2cccnc2)cc1	none
OC(Cc1ccncc1)c1ccccc1Cl (stereo not drawn)	none
COc1cccc(-c2cc(NC=O)c3ncc(-c4ccc(C(C)=O)cc4)n3c2)c1	hgDAF-12 ag 10.8 (no result: DAX1 inh-1)
COc1ccc(NC(=O)C(c2ccnc3ccccc23)n2c(=O)c(-c3ccco3)nc3ccccc32)cc1 (stereo not drawn)	none (no result: DAX1 inh-1)
CSCCC(NC(=O)c1ccccc1)C(=O)NCCc1ccc2c(c1)OCCO2 (stereo not drawn)	none
Cc1cnc(C(=O)Nc2ccc(F)cc2)cn1	none
COc1cccc(-c2cccc(NC(=O)C3CCN(C4CCOCC4)CC3)c2)c1	ssDAF12 agonist 1.5
COc1cc(NC(=O)c2ccc(C)cc2)c(OC)cc1NC(=O)CN1CCCCC1	none
CCCOc1cccc(-c2nc3ccccc3c(=O)o2)c1	hgDAF-12 ag 11
COc1cc(NC(=O)c2ccccc2Cl)c(OC)cc1NC(=O)CN1CCCCC1	SMARCA2 activ 7.8
O=C(CSC1CC(=O)N(c2ccc(C(=O)O)cc2)C1=O)Nc1ccc(Cl)cc1 (stereo not drawn)	DAX1 inh-1 6.5
O=C(NCc1cccc(Cl)c1)c1ccc(CS(=O)Cc2ccc(Cl)cc2)o1 (stereo not drawn)	none
CN1CCN(Cc2cc(Cl)c3cccnc3c2OC(=O)c2cccs2)CC1	none
CC1CCC(NC(=O)C2c3ccccc3C(=O)N2CCCN2CCOCC2)CC1 (stereo not drawn)	DAX1 inh-1 4.7, ssDAF12 agonist 1.0
CC(=O)Nc1cc(-c2ccccc2)cn2c(-c3ccc(F)c(Cl)c3)cnc12	none (no result: DAX1 inh-1)
Cc1ccc(C(=O)NCCOc2cccc3cccnc23)cc1Cl	none
Cc1ccc(-c2cnco2)cc1	DAX1 inh-1 6.3
CCCCNC(=S)N1CCC(Cc2ccccc2)CC1	none
COC(=O)C1=C(C)Nc2nc(SCc3ccccc3)[nH]c(=O)c2C1c1cccs1 (stereo not drawn)	none
COc1cc(NC(=O)c2ccccc2)c(OC)cc1Cl	hcDAF-12 act 5.8
c1ccc2[nH]c(COCc3nc4ccccc4[nH]3)nc2c1	none (no result: DAX1 inh-1, SMARCA2 activ, DAX1 inh-2)
CC1CCC(NC(=O)C2CCN(c3cnccn3)CC2)CC1 (stereo not drawn)	DAX1 inh-1 7.1
CC(NC(=O)c1cccs1)C(S)c1ccccc1 (stereo not drawn)	none
N#C/C(=C\Nc1ccccc1O)c1nc2ccccc2o1	hcDAF-12 act 6.3
COc1ccccc1Cc1c(-c2ccccc2)nc2cc(C)c(Br)c(C)n12	none (no result: DAX1 inh-1)
COc1ccc(N2CCN(Cc3nc4ccccc4n3C)CC2)cc1	ssDAF12 agonist 1.8
C[C@@H]1O[C@@H](OCCC(=O)O)[C@H](O)C[C@H]1O	none
COC(=O)[C@]12C[C@H](CC(=O)NCc3cccc4ccccc34)C(=O)N(CCC3=CCCCC3)C1=C[C@H](C(C)C)O[C@@H]2C1CC1	none (no result: DAX1 inh-1)
CCN(CC)C(=O)c1cc2sc3ccccc3c2s1	hgDAF-12 ag 12.2
COc1ccc2c(c1)CC/C2=N\OC(=O)c1ccccc1C	ssDAF12 agonist 2.1
Cc1nn(CC(=O)N2c3ccccc3NC(=O)C2(C)C)c(C)c1[N+](=O)[O-]	none
CCOc1ccc(NC(=O)CN(C)C(=O)C(C)N2C(=O)c3ccccc3C2=O)cc1OCC (stereo not drawn)	none
CCCNC(=O)c1cc(C2CCCN(S(=O)(=O)c3cccs3)C2)on1 (stereo not drawn)	ssDAF12 agonist 1.1 (no result: DAX1 inh-1)
N#CCCN1CCN(S(=O)(=O)c2ccc(S(=O)(=O)NCc3ccccc3)cc2)CC1	DAX1 inh-1 5.4
COc1ccc(-c2csc(-c3ccc(O)cc3)n2)cc1	hgDAF-12 ag 13
COc1ccccc1C(=O)Nc1nnc(S(=O)(=O)N2CCC(C)CC2)s1	DAX1 inh-1 5.0
c1ccc(OCCOc2ncnc3ccccc23)cc1	hgDAF-12 ag 11
Cc1ccc(-c2n[nH]c(Cc3ccccc3)n2)cc1	SMARCA2 activ 7.9
CC(C)NC(=O)CN(C(=O)CCC(=O)Nc1nccs1)c1ccc(C(C)C)cc1	none
COc1ccccc1N1C[C@@H]2C[C@@H](c3ccco3)N3CCC[C@@]23C1=O	DAX1 inh-1 4.9
CCN(CC)CCNC(CC(=O)Nc1ccc(Cl)cc1Cl)C(=O)O (stereo not drawn)	none
